Screening results: PubChem BioAssay, National Center for Advancing Translational Sciences (NCATS)
D1 agonist – Allosteric Agonists of the Human D1 Dopamine Receptor: qHTS; D(1A) dopamine receptor (Homo sapiens), P21728; HEK293 T-REx D1 cells, calcium flux, agonist mode; activation, % at 2 µM; 1% of 360,000 active; AID 504660, 2011; in the data active = activation above about 30%; note: 0% is about no effect
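Tetracycline-induced HEK293 TREx D1 cells, force-coupled to calcium signalling, were dye-loaded with a no-wash calcium kit. Compound was pin-added after a 10 s baseline. Fluorescence was read kinetically at 1 cycle/s for 180 s, with calcium rises flagged as agonism.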
D1 antagonist – Antagonist of Human D 1 Dopamine Receptor: qHTS; D(1A) dopamine receptor (Homo sapiens), P21728; HEK293 TREx D1 cells, calcium flux, dopamine EC80; stronger effect = lower value; activity change, negative = inhibition, % at 10 µM; 3.2% of 360,000 active; in the data active = activity change below about -30%; note: % is set by controls: 0 for no effect and ±100 for the full control effect
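Cells carrying a force-coupled, tetracycline-inducible human D1 receptor report calcium flux. Each well gets a 10 s baseline, compound with 180 s monitoring, then an EC80 dopamine stimulus with a second 180 s kinetic read.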
TRHR agonist-1 – qHTS for Small Molecule Agonists and Allosteric Enhancers of Human TRH Receptor: Primary Screen for Agonists. Thyrotropin-releasing hormone receptor (Homo sapiens), P34981. TRHR cells, calcium flux fluo-8, FDSS agonist mode. activation, % at 2 µM. 0.18% of 360,000 active. AID 493084, 2011; in the data active = activation above about 30%; note: 0% is about no effect
Target sequence (P34981 whole entry, looked up): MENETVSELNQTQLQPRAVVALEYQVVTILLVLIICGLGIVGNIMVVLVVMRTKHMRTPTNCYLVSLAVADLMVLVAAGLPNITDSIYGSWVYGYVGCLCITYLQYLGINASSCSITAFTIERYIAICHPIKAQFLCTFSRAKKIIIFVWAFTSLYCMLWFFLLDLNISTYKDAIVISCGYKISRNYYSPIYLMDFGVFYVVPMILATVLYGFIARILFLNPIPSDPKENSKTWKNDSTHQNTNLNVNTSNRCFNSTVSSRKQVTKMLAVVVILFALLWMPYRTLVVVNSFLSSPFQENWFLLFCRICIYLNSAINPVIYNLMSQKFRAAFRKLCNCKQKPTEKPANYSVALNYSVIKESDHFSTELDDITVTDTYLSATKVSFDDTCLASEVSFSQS
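Steps: seed TRHR cells overnight; add fluo-8 no-wash Ca dye, RT 30 min–1.5 h; record 10 s baseline; pin-transfer compounds; monitor fluorescence 1 cycle/s for the agonist window. Calcium increases flag candidate agonists.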
D1 potentiator – Potentiators of Human D1 Dopamine Receptor: qHTS; D(1A) dopamine receptor (Homo sapiens), P21728; HEK293 TREx D1 cells, calcium flux, dopamine EC20 potentiation; potentiation, % at 10 µM; 0.036% of 360,000 active; AID 504651, 2011; in the data active = potentiation above about 30%; note: 0% is about no effect
TRHR enhancer-1 – qHTS for Small Molecule Agonists and Allosteric Enhancers of Human TRH Receptor: Primary Screen for Enhancers; Thyrotropin-releasing hormone receptor (Homo sapiens), P34981; TRHR cells, fluo-8 calcium fluorescence, EC20 TRH enhancement; enhancement, % at 2 µM; 0.66% of 360,000 active; AID 493056, 2011; in the data active = enhancement above about 30%; note: 0% is about no effect
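TRHR-expressing cells loaded with fluo-8 calcium dye were read kinetically (ex 480/em 530) during compound addition, then stimulated with an EC20 of TRH (10 nM final). Enhancement of the Gq-mediated intracellular calcium response was scored.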
TRHR enhancer-2 – qHTS for Small Molecule Agonists and Allosteric Enhancers of Human TRH Receptor: Confirmation Screen for Enhancers; shares compounds with TRHR enhancer-1; TRH receptor cell assay, enhancer confirmation qHTS; activity change, negative = inhibition, % at 46.1 µM; 970 tested, under 10 active;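 note: compound effect scored on response to added TRH at EC20 of 10 nM; 0% is about no effect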
TRHR agonist-2 – qHTS for Small Molecule Agonists and Allosteric Enhancers of Human TRH Receptor: Confirmation Screen for Agonists. shares compounds with TRHR enhancer-1. TRHR-expressing cells, agonist activation read-out. Potency, µM (series often up to 46.1 µM), for the others: at the top dose activation, hits mostly activators. 8% of 970 active; note: potency is the fitted concentration of half-maximal effect; 0% is about no effect; nearly all actives have a fitted effect of over 75% in size
* = called active by the depositor; ? = inconclusive; . = no result shown; ! = not active in a repeat. Shown are actives, neighbours in structure and some others; about 4.7% of the full set was active somewhere. Unless noted, calls come from the whole dose curve; as a rule, active = well fitted curve in the direction sought with a large enough effect; inconclusive = small, poorly fitted or top-dose-only effect, or another doubt; inactive = no such curve, though single readings can be large; an effect the other way counts as inactive or inconclusive.

SMILES | D1 agonist | D1 antagonist | TRHR agonist-1 | D1 potentiator | TRHR enhancer-1 | TRHR enhancer-2 | TRHR agonist-2
CCCn1c(SCC(=O)N2CCCCC2)nnc1-c1ccco1 | 2.2 | 14.8 | 0.4 | -1.9 | 48.5* | 4.1 | -0.8%
O=c1cc2oc3cc(O)c(O)cc3c(-c3ccccc3O)c-2cc1O | 46.4* | -14.1 | 46.8* | 1.1 | 4.0 | 5.0 | 10.3µM*
COCCn1c(-c2ccccc2)nc2ccccc21 | 3.2 | -0.7 | -1.2 | 1.4 | -1.9 | . | .
CCC(Sc1nc2ncccc2[nH]1)C(=O)NCCc1ccccc1 (stereo not drawn) | 2.6 | 10.8 | 59.6* | -0.7 | 1.6 | -13.2 | 2.2%
Clc1ccc(Oc2cnns2)cc1Cl | 4.4 | -3.6 | 0.3 | -7.8 | 44.3* | 6.3 | 0.9%
COc1cccc2c(=O)c3ccoc3n(C)c12 | -5.3 | 2.4 | -0.8 | 2.4 | 42.2* | -5.3 | 2.4%
CS(=O)(=O)N1CCN(c2ccc(NC(=S)NC(=O)c3cccs3)cc2)CC1 | 6.5 | 1.5 | -0.7 | -7.8 | 44.1* | -5.3 | -0.5%
O=C(CNCc1ccccc1Cl)Nc1ccc(C(=O)N2CCCCC2)cc1 | 28.1 | -7.5 | -0.8 | -3.0 | 41.3* | 0.3 | -0.6%
Cc1cc(C)c2c(CC(=O)Nc3ccc(S(=O)(=O)N4CCCC(C)C4)cc3)coc2c1 (stereo not drawn) | 2.9 | 2.1 | 1.4 | 1.1 | 3.7 | . | .
CC1(C)NC(=O)N(CC(O)Cn2nnc3ccccc32)C1=O (stereo not drawn) | 3.3 | -0.4 | 0.1 | 0.7 | 50.5* | -1.4 | 0.4%
CCc1ccc(CNC(=O)c2cc3c(s2)-c2ccccc2OC3)cc1 | 2.5 | -24.5 | 0.7 | -3.7 | 6.2 | . | .
O=C(NC(=S)Nc1ccccc1Br)C1CCC1 | 6.7 | -19.2 | 0.0 | -3.9 | 62.5* | -7.5 | 3.0%
COc1ccccc1C(=O)N1CCN(Cc2cn[nH]c2-c2ccc(F)cc2F)CC1 | 1.6 | -3.9 | -0.8 | 1.5 | 57.0* | -5.1 | -0.4%
Cc1nn(C)c(C(=O)NC(=S)Nc2ccccc2Br)c1Cl | 1.9 | -4.3 | 75.5* | 7.8 | 22.0 | -16.2 | 13µM*
CC1CCC2C(=O)N(c3cccc(C(=O)Nc4ccc(F)cc4)c3)C(=O)C2C1 (stereo not drawn) | 3.8 | -23.9 | 0.4 | -1.6 | 56.9* | -0.6 | 1.6%
O=C(Cc1ccccc1)NC(NC(=S)Nc1cc(Cl)ccc1Cl)C(Cl)(Cl)Cl (stereo not drawn) | 0.4 | 7.6 | 0.6 | 1.1 | 2.8 | . | .
COc1ccc2c(c1)c1c(c(=O)n(-c3ccc(C)cc3)c(=O)n1CC(=O)Nc1cc(C)ccc1C)n2C | 2.5 | 14.2 | -0.9 | -1.1 | -2.3 | . | .
COc1ccc(Cl)cc1NC(=O)CSc1c2c(nc3ccccc13)CCC2 | -1.7 | 0.0 | 0.5 | 2.5 | -8.9 | . | .
COCC1CCCCN1C(=O)c1ccc2oc(CCc3ccccc3)nc2c1 (stereo not drawn) | 9.3 | 0.8 | 0.1 | -0.8 | 1.0 | . | .
C/C(=N\NC(=O)c1ccc(Cn2cc(Br)cn2)o1)c1ccc(NC(=O)c2ccoc2C)cc1 | 1.3 | -42.8* | -0.4 | -4.3 | 61.1* | 10.4 | 8.3%
Cn1nnnc1SCc1c(F)cccc1F | 3.3 | -8.0 | 0.5 | -6.7 | 41.9* | ? | 1.9%
COc1ccc(CNC(=O)c2cc(C3CC3)nc3c2cnn3C(C)C)cc1 | 1.4 | -5.0 | -0.6 | -2.8 | 42.8* | -11.7 | ?
Cc1ccc(NC(=O)C2CCCN(S(=O)(=O)c3cccc4nsnc34)C2)c(C)c1 (stereo not drawn) | 0.1 | -4.8 | -0.1 | 1.9 | -0.1 | . | .
COc1cc(/C=C(\C#N)c2[nH]nc(N)c2C#N)cc(OC)c1O | 36.2* | 5.4 | 61.6* | 2.6 | 20.5 | 8.6 | ?
O=C(/C=C/c1ccccc1)NC(N1CCOCC1)C(Cl)(Cl)Cl (stereo not drawn) | 0.3 | -33.5* | 0.2 | -3.1 | 45.4* | -6.5 | 6.3%
SMILES | D1 agonist | D1 antagonist | TRHR agonist-1 | D1 potentiator | TRHR enhancer-1 | TRHR enhancer-2 | TRHR agonist-2
O=C(N/N=C/c1cc([N+](=O)[O-])ccc1O)c1cc(-c2ccccc2)nc2ccccc12 | 3.2 | 0.3 | 0.1 | -2.4 | -1.3 | . | .
O=C(COC(=O)CSc1ccc(F)cc1)NCCCc1ccccc1 | 4.4 | 24.9 | -0.8 | -2.2 | 3.0 | . | .
COc1ccc(OC)c(NC(=O)CCn2cccn2)c1 | 0.7 | -6.3 | 0.1 | -4.8 | 0.6 | . | .
Cc1cccc(N(C)C(CNS(=O)(=O)c2ccccc2)c2ccccc2)c1 (stereo not drawn) | 3.2 | -7.9 | -1.1 | -3.1 | 4.7 | . | .
N#Cc1c(N)n(CCNC(=O)c2ccccc2)c2nc3ccccc3nc12 | 5.3 | -1.8 | 27.7 | 1.3 | 4.0 | -5.8 | -0.7%
CCOC(=O)/C(C#N)=C(C)/C=C1\Sc2ccccc2N1CC | 44.8* | 10.3 | 32.7* | -6.5 | -4.8 | 7.0 | 20.6µM*
O=C(CCn1c(=O)sc2ccccc21)Nc1ccon1 | -2.3 | 23.3 | 0.1 | -4.8 | 42.5* | -1.7 | 0.8%
CCNc1nc2c(c(=O)n(C)c(=O)n2C)n1Cc1ccc(Cl)cc1 | 7.5 | -1.8 | -2.2 | -2.0 | -0.5 | . | .
CC(=O)c1ccc(N2CCN(C(=O)Nc3ccc(F)cc3)CC2)cc1 | 13.6 | -11.1 | -1.5 | -5.3 | -6.0 | . | .
O=C1/C(=C/c2ccncc2)SC(=S)N1C1CCS(=O)(=O)C1 (stereo not drawn) | 0.5 | -6.5 | 1.3 | -0.9 | 1.2 | . | .
COc1cccc(/C=N/NC(=O)c2c(C)nc3ccc(Br)cn23)c1O | 4.5 | -2.5 | 35.3* | -4.3 | 2.5 | 0.2 | ?
COc1ccccc1CNC(=O)c1ccc(OC(F)F)c(OC)c1 | 0.6 | 5.8 | -0.6 | -4.8 | 51.5* | -5.5 | 0.7%
C/C(CC(=O)Nc1cccc(C(F)(F)F)c1)=N\NC(=O)Cc1ccccc1 | 5.1 | 4.0 | 0.2 | -10.7 | 57.9* | 1.9 | 0.8%
CCN(CC)C(=O)c1cc2c(=O)c3cc(Cl)ccc3oc2nc1C | 3.5 | -17.8 | -2.0 | -3.8 | 72.6* | -0.1 | -0.7%
CCOC(=O)C1CCCN(c2c(Nc3ccc(C)c(C)c3)c(=O)c2=O)C1 (stereo not drawn) | 1.3 | -7.4 | -1.0 | -8.9 | 56.7* | -2.6 | 3.3%
O=C(O)C1=C[C@@H](c2csc3ccccc23)C[C@@H](OCCCCO)O1 | -0.3 | -22.9 | -0.1 | -0.1 | 49.0* | 0.0 | 3.1%
COc1ccc(O)c(C(=O)c2coc(=N)c(C(=O)Nc3ccc(SC(F)F)cc3)c2)c1 | 33.0* | -11.2 | 28.8 | -1.4 | -4.8 | -8.1 | ?
